Source: PubChem BioAssay (NCI)
The panel holds about 79,000 compounds, 15% with a hit somewhere; the sample as a whole holds those more often. The source made the active and inactive calls. Rule as the data show it: active = growth inhibition above about 70%; inactive = the rest.

Legend:
[1] = NCI Yeast Anticancer Drug Screen. Data for the wt1 strain (AID 149);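 also: 0% = growth of vehicle-treated wt1 cultures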; conditions: S. cerevisiae wt1 strain (SPY 50644) growth inhibition, active compounds read high
Procedure, shortened: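 wt1 yeast, compound-treated; % growth inhibition vs vehicle control.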

[2] = NCI Yeast Anticancer Drug Screen. Data for the rad50EPP+ strain (AID 151);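 also: 0% = growth of vehicle-treated control cultures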; conditions: S. cerevisiae rad50 mutant strain, active compounds read high
Procedure, shortened: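 Compounds were applied to the rad50EPP+ yeast strain, which bears a defined DNA repair alteration, and growth inhibition was determined relative to vehicle-treated cultures.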

[3] = NCI Yeast Anticancer Drug Screen. Data for the mgt1 strain (AID 153); conditions: S. cerevisiae mgt1 mutant growth inhibition, active compounds read high
Procedure, shortened: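 Strain: mgt1 yeast, one of a set carrying defined DNA damage repair or cell cycle control alterations. Compound-treated growth compared with vehicle.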

[4] = NCI Yeast Anticancer Drug Screen. Data for the rad50 strain (AID 155);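 also: 0% = growth of vehicle-only cultures of the same strain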; conditions: S. cerevisiae rad50 strain growth inhibition, active compounds read high
Procedure, shortened: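 Genetically altered yeast (DNA repair pathway); compound treatment; growth inhibition vs vehicle ctrl.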

[5] = NCI Yeast Anticancer Drug Screen. Data for the mec2-1 strain (AID 157); conditions: S. cerevisiae mec2-1 strain, active compounds read high
Procedure, shortened: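 Strain: mec2-1 (DNA repair/cell cycle alteration). Compound exposure, then growth measured; inhibition expressed relative to vehicle.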

[6] = NCI Yeast Anticancer Drug Screen. Data for the sgs1 mgt1 strain (AID 161);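 also: 0% = growth of cultures given vehicle only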; conditions: S. cerevisiae sgs1 mgt1 strain, active compounds read high
Procedure, shortened: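 Mutant yeast exposed to compound; growth scored against vehicle-only wells.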

[7] = NCI Yeast Anticancer Drug Screen. Data for the CLN2oe strain (AID 163);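 also: 0% = growth of vehicle-only control cultures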; conditions: S. cerevisiae CLN2oe strain, active compounds read high
Procedure, shortened: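 Growth of a genetically modified yeast strain is measured after compound exposure and compared with cultures given vehicle alone.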

[8] = NCI Yeast Anticancer Drug Screen. Data for the cln2 rad14 strain (AID 165);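 also: 0% = growth equal to vehicle treated cultures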; conditions: S. cerevisiae cln2 rad14 strain, active compounds read high
Procedure, shortened: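 Compounds are applied to the cln2 rad14 yeast strain, and growth is then compared with that of vehicle-treated cultures to give inhibition.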

[9] = NCI Yeast Anticancer Drug Screen. Data for the bub3 strain (AID 167); conditions: S. cerevisiae bub3 mutant strain, active compounds read high
Procedure, shortened: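 Yeast carrying a defined mutation is treated with each compound, and growth is compared with that of vehicle-exposed cells to give inhibition.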

[10] = NCI Yeast Anticancer Drug Screen. Data for the wt2 strain (AID 169);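 also: 0% = growth of vehicle-treated yeast cultures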; conditions: S. cerevisiae wt2 strain growth inhibition, active compounds read high
Procedure, shortened: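 This strain belongs to a panel of yeast strains with defined genetic alterations in DNA damage repair or cell cycle control. Compounds are applied, and growth inhibition is measured against vehicle-treated cultures.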

[11] = NCI Yeast Anticancer Drug Screen. Data for the mlh1 strain (AID 171);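 also: 0% = growth of vehicle-treated control cultures of the same strain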; conditions: S. cerevisiae mlh1 strain growth inhibition, active compounds read high
Procedure, shortened: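 Growth of the mutant yeast strain after compound exposure, expressed as inhibition relative to vehicle-only controls.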

[12] = NCI Yeast Anticancer Drug Screen. Data for the sgs1 strain (AID 173);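 also: 0% = growth of vehicle-only control cultures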; conditions: S. cerevisiae sgs1 mutant, active compounds read high
Procedure, shortened: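 Growth of a yeast strain bearing a defined genetic alteration is measured after compound treatment. Inhibition is expressed relative to vehicle-only controls.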

[13] = NCI Yeast Anticancer Drug Screen. Data for the mlh1 rad18 strain (AID 175); conditions: S. cerevisiae mlh1 rad18 strain growth inhibition, active compounds read high
Procedure, shortened: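 Read-out is yeast growth inhibition, calculated against vehicle-only controls. The compound was applied to a strain engineered with DNA damage repair alterations.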

[14] = NCI Yeast Anticancer Drug Screen. Data for the rad18 strain (AID 177); conditions: S. cerevisiae rad18 mutant growth inhibition, active compounds read high
Procedure, shortened: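 Growth of the mutant yeast strain after compound exposure, normalised to vehicle-only cultures.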

[15] = at 5.0 µM (retest, dose inferred, filed as 0.5)
[16] = at 50.0 µM (retest, dose inferred, filed as 5.0)

Measured: growth inhibition

Cc1cc(N(CCOS(C)(=O)=O)CCOS(C)(=O)=O)ccc1C=O
active: [13]; [16] 88% | [13]; at 50.0 µM 82.5% | [14]; at 11.0 µM 70% | [14]; at 33.0 µM 86% | [14]; at 100.0 µM 89%
inactive: [1]; at 1.2 µM 27% | [1]; at 3.7 µM 28% | [1]; at 11.0 µM 32% | [1]; at 33.0 µM 37% | [1]; at 100.0 µM 31% | [2]; at 1.2 µM 15% | [2]; at 3.7 µM 45% | [2]; at 11.0 µM 34% | [2]; at 33.0 µM 30% | [2]; at 100.0 µM 15% | [3]; at 1.2 µM 14% | [3]; at 3.7 µM 26% | [3]; at 11.0 µM 34% | [3]; at 33.0 µM 41% | [3]; at 100.0 µM 44% | [4]; at 1.2 µM 4% | [4]; at 3.7 µM 16% | [4]; [15] 29% | [4]; at 11.0 µM 26% | [4]; at 33.0 µM 43% | [4]; [16] 57% | [4]; at 50.0 µM 50% | [4]; at 100.0 µM 66% | [5]; at 1.2 µM 6% | [5]; at 3.7 µM 23% | [5]; [15] 24% | [5]; at 11.0 µM 24% | [5]; at 33.0 µM 41% | [5]; [16] 57% | [5]; at 50.0 µM 54.8% | [5]; at 100.0 µM 68% | [6]; [15] 13% | [6]; [16] 38% | [6]; at 50.0 µM 12.8% | [7]; at 1.2 µM 2% | [7]; at 3.7 µM 9% | [7]; at 11.0 µM 10% | [7]; at 33.0 µM 36% | [7]; at 100.0 µM 34% | [8]; [15] 34% | [8]; [16] 45% | [8]; at 50.0 µM 36.9% | [9]; at 1.2 µM 16% | [9]; at 3.7 µM 17% | [9]; [15] -3% | [9]; at 11.0 µM 4% | [9]; at 33.0 µM 18% | [9]; [16] 13% | [9]; at 50.0 µM 4.7% | [9]; at 100.0 µM 34% | [10]; at 1.2 µM -45% | [10]; at 3.7 µM -46% | [10]; at 11.0 µM -43% | [10]; at 33.0 µM 1% | [10]; at 100.0 µM 33% | [11]; at 1.2 µM 14% | [11]; at 3.7 µM 28% | [11]; at 11.0 µM 24% | [11]; at 33.0 µM 52% | [11]; at 100.0 µM 60% | [12]; at 1.2 µM 19% | [12]; at 3.7 µM 22% | [12]; at 11.0 µM 39% | [12]; at 33.0 µM 51% | [12]; at 100.0 µM 58% | [13]; [15] 56% | [14]; at 1.2 µM 29% | [14]; at 3.7 µM 50%

O=C(Cc1ccccc1)c1ccc(O)cc1
inactive: [1]; at 1.2 µM -20% | [1]; at 3.7 µM -8% | [1]; at 11.0 µM 5% | [1]; at 33.0 µM 63% | [2]; at 1.2 µM 11% | [2]; at 3.7 µM 10% | [2]; at 11.0 µM -3% | [2]; at 33.0 µM 40% | [3]; at 1.2 µM -45% | [3]; at 3.7 µM -56% | [3]; at 11.0 µM -38% | [3]; at 33.0 µM 51% | [4]; at 1.2 µM -15% | [4]; at 3.7 µM -21% | [4]; at 11.0 µM 17% | [5]; at 1.2 µM -24% | [5]; at 3.7 µM -15% | [5]; at 11.0 µM 20% | [6]; [15] 1% | [7]; at 1.2 µM 5% | [7]; at 3.7 µM 15% | [7]; at 11.0 µM 22% | [7]; at 33.0 µM 53% | [8]; [15] 36% | [8]; at 50.0 µM 62.6% | [9]; at 1.2 µM -11% | [9]; at 3.7 µM -14% | [9]; [15] 44% | [9]; at 11.0 µM 24% | [9]; at 33.0 µM 69% | [10]; at 1.2 µM -10% | [10]; at 3.7 µM -17% | [10]; at 11.0 µM -10% | [10]; at 33.0 µM 58% | [11]; at 1.2 µM -13% | [11]; at 3.7 µM 0% | [11]; at 11.0 µM 23% | [11]; at 33.0 µM 68% | [12]; at 1.2 µM -15% | [12]; at 3.7 µM -39% | [12]; at 11.0 µM -5% | [12]; at 33.0 µM 59% | [13]; [15] 56% | [14]; at 1.2 µM -34% | [14]; at 3.7 µM -41% | [14]; at 11.0 µM -11% | [14]; at 33.0 µM 69%
active: [1]; at 100.0 µM 87% | [2]; at 100.0 µM 71% | [3]; at 100.0 µM 82% | [4]; [15] 81% | [4]; at 33.0 µM 74% | [4]; [16] 99% | [4]; at 50.0 µM 83.5% | [4]; at 100.0 µM 85% | [5]; [15] 78% | [5]; at 33.0 µM 70% | [5]; [16] 98% | [5]; at 50.0 µM 91.5% | [5]; at 100.0 µM 91% | [6]; [16] 88% | [6]; at 50.0 µM 94.2% | [7]; at 100.0 µM 85% | [8]; [16] 90% | [9]; [16] 97% | [9]; at 50.0 µM 92.7% | [9]; at 100.0 µM 89% | [10]; at 100.0 µM 87% | [11]; at 100.0 µM 89% | [12]; at 100.0 µM 88% | [13]; [16] 99% | [13]; at 50.0 µM 86.1% | [14]; at 100.0 µM 89%
